Among all 4,800 compounds or so, about 410 (8.5%) showed an effect of 50% or more. The full list was thinned out, with strong results kept by preference.
tested on: Plasmodium falciparum; assay: Confirmatory screen in NF54 pLDH assay, in single point, at 2uM, 72h; assay type: functional, Erythrocyte; settings: timepoint 72 hour

| SMILES | % Inhibition [%] |
| --- | --- |
| CCc1nnc(NC(=O)NCc2c[nH]nn2)s1 | -6 |
| c1ccc(-c2cccnc2NCc2cscn2)cc1 | -3 |
| Cc1ccnc(-n2nccc2NC(=O)[C@H](C)Oc2ccccc2)c1 | 0 |
| Oc1nccc(C(F)(F)C(F)(F)F)n1 | -3 |
| COc1cccc(CNCCCN2CCOCC2)c1OCc1ccc(Cl)cc1Cl | 12 |
| Cc1cccc(-n2c(=O)[nH]c3nc(NCCN(C)C)ncc3c2=O)c1C | 8 |
| CC(=O)N(C)CC(=O)Nc1ccccc1NCC1CCCCC1 | 12 |
| O=S(=O)(c1ccc2ccccc2c1F)N1CC(CO)C1 | -13 |
| O=C(CCCc1ccccc1)Nc1cc(C2CC2)nn1-c1nc(-c2ccccc2)cc(=O)[nH]1 | 36 |
| Cc1ccc(S(=O)(=O)c2c(NS(=O)(=O)c3ccccc3)n(CCc3ccccc3)c3nc4ccccc4nc23)cc1 | 102 |
| CCc1ccc(NC(=O)c2sc3nc(C)c(C(=O)Nc4ccc(C)cc4C)c(-c4ccccc4Cl)c3c2N)cc1 | 5 |
| O=C(Cc1ccc(N(Cc2cccc(F)c2)C(=O)c2cccc(F)c2)cc1)NCCN1CCCCC1 | 29 |
| COc1cc(NC(=O)c2ccccc2Cl)cc(S(=O)(=O)c2ccc(Cl)cc2)c1 | -15 |
| O=C(Nc1ccc2c(c1)OCO2)c1c(-c2ccc(Cl)cc2)nc2n1CCS2(=O)=O | 6 |
| Cc1ccnc(N2CCN(S(=O)(=O)Cc3ccon3)CC2)c1 | 15 |
| Cc1cc(=O)[nH]c(-n2nc(C3CC3)cc2NC(=O)C(C)(C)Oc2ccc(Cl)cc2)n1 | 82 |
| O=C(c1cnc2ccccc2n1)N1CCCC1 | -1 |
| CCCCN(CC)c1ncc(C(=O)Nc2ccc(OCC)cc2)c(N)n1 | 15 |
| O=C(Cn1cccn1)Nc1cccc(S(=O)(=O)N2CCCC2)c1 | -8 |
| O[C@H]1Cc2ccccc2[C@H]1Nc1nc(-c2ccccn2)nc2c1CCNC2 | -7 |
| CCN(CC)c1ccc(C(=O)Nc2ccc3nc(N4CCCC4)cc(C)c3c2)cc1 | 93 |

| SMILES | % Inhibition [%] |
| --- | --- |
| O=C(NC1CCN(Cc2ccccc2)CC1)c1cn[nH]c1-c1ccccc1 | 6 |
| CC[C@@H](CO)NC(=O)Nc1ccc(F)cc1 | 8 |
| O=C(NCCCc1ccccc1)[C@H]1CCCN(c2nc3ccccc3[nH]2)C1 | -4 |
| Oc1cc(OCc2ccccc2F)ccc1-c1[nH]ncc1-c1ccccc1 | 72 |
| CCn1c(C)c(C)c2cc(C(=O)Nc3cccc(S(=O)(=O)N4CCOCC4)c3)ccc21 | 4 |
| Clc1cccc(N2CCN(Cc3nc(-c4ccco4)no3)CC2)c1 | -1 |
| CN1C(=O)N(c2cc(Cl)cc(Cl)c2)C(=O)[C@]12CN(c1ccc(C(=O)O)cn1)C[C@H]2c1ccc(C#N)cc1 | 15 |
| CN(Cc1nnc2n1CCC2)C(=O)Cc1cccs1 | 9 |
| COc1ccc(NC(=O)[C@@H](C)C2CCOCC2)cc1 | -5 |
| O=C(Nc1ccn(-c2ccccc2)n1)N1CC2CCC(O)CC2C1 (stereo not drawn) | -3 |
| C[C@H](NS(C)(=O)=O)C(=O)NC(C)(C)Cc1ccccc1Cl | 2 |
| CNCC(=O)Nc1ccccc1C(F)(F)F | -9 |
| Cc1ccc(NC(=O)c2c(C)nc3sc(C(=O)NCc4ccccc4)c(N)c3c2-c2ccccc2Cl)c(C)c1 | 87 |
| CCOC(=O)[C@@H]1C(=O)Nc2cc(OC)ccc21 | 9 |
| O=S(=O)(NC1CCCCC1)c1ccc(Cl)c(S(=O)(=O)NC2CCCCC2)c1 | 6 |
| Cc1cc2[nH]ncc2cc1NC(=O)c1ccco1 | 9 |
| CCC(=O)N1CCC(Nc2cccc(-c3nc(C4CC4)n[nH]3)c2)CC1 | -24 |
| C(=C\c1cc(/C=C/c2ccccc2)n2nnnc2n1)/c1ccccc1 | 5 |
| CCc1ccc(NC(=O)c2c(C)sc3ncnc(N4CCCCC4)c23)cc1 | 12 |
| CCN1CCN(CC(=O)N2N=C(c3ccc(C)c(C)c3)C[C@H]2c2cccn2C)CC1 | 2 |
| COc1ccccc1N(CC(=O)NCCN1CCOCC1)S(=O)(=O)c1ccc(C)cc1 | 7 |

| SMILES | % Inhibition [%] |
| --- | --- |
| CN(C)CCCNCc1ccccc1F | 10 |
| COc1ccc([C@@H]2C(C#N)(C#N)C23C(=O)CC(C)(C)CC3=O)cc1 | -12 |
| CN1CCC(Nc2ncnc3c2cnn3C)C1c1ccc(Cl)cc1 (stereo not drawn) | 12 |
| Cc1cc(-n2c(C)cc(C(=O)Cn3c(C(F)(F)F)ccc(C(N)=O)c3=O)c2C)no1 | 23 |
| C[C@@H](CNc1nc(-c2ccccc2)nc2nc(-c3ccc(Cl)cc3)oc12)N1CCCCC1 | 76 |
| CC(=O)c1ccc(N2CCN(C(=O)c3nn[nH]c3Nc3ccc(C)c(C)c3)CC2)cc1 | 8 |
| COc1ccc(-c2c(-c3cccc(OC)c3)[nH]c3c2c(=O)[nH]c(=O)n3C)cc1 | 97 |
| CN1CCC(n2ncc3[nH]c(-c4ccc(C(F)(F)F)cc4)nc32)CC1 | 99 |
| COc1cccc(N2C(=O)N[C@H](C)C2=O)c1 | 15 |
| COc1ccc(C2C(C(=O)O)c3ccccc3C(=O)N2C2CCCCC2)cc1 (stereo not drawn) | -13 |
| O[C@@H](Cc1ccc2ccccc2n1)c1ccccc1 | -3 |
| COc1ccccc1Cn1cnc2c1c(=O)n(C1CCCCC1)c(=O)n2-c1ccccc1Cl | 90 |
| COc1cc(C(=O)Nc2nnc(-c3ccc(C)s3)[nH]2)on1 | 9 |
| CCc1[nH]nc(NC(=O)c2c(C)ccnc2O)c1C | -11 |
| CN1c2cc(C(=O)N3CCN(c4ccccc4Cl)CC3)ccc2C(=O)N2CCCC[C@H]21 | 5 |
| CCc1ccc(CN2CCN(Cc3cccc(Oc4ccccc4)c3)CC2)cc1 | 8 |
| OC(CNC1CCCNc2ccccc21)c1ccc(Cl)s1 (stereo not drawn) | 51 |
| COc1ccc(Cl)cc1C(=O)Nc1cc(C2CC2)nn1-c1nc(C)cc(=O)[nH]1 | 72 |
| CC(C)(C)OC(=O)N1CCC(c2c(C(=O)Nc3ccc(Cl)cc3Cl)cnn2-c2cccc(F)c2)CC1 | -3 |
| CS(=O)(=O)n1cnc2cc(F)c(F)cc21 | -8 |
| CC(C)C(CNCc1nnn(C)n1)C(C)C | 11 |
